In assay [1] the target is Bile acid receptor (Homo sapiens) (UniProt Q96RI1). The assay can be described thus: qHTS assay for small molecule agonists of farnesoid X receptor signaling (AID 588527).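 Also: series mostly up to about 77 µM; 0% = vehicle basal and 100% = reference agonist.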 The note with it: HEK293T FXR-UAS-bla, beta-lactamase ratio, 16 h; activation: stronger effect = higher value. The method, boiled down: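 Quantitative HTS used FXR-UAS-bla HEK293T cells with 16 h compound incubation at 37 C. EC50 values came from concentration-response curves normalized to chenodeoxycholic acid.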
Bile acid receptor (Homo sapiens), sequence (Q96RI1 whole entry, looked up): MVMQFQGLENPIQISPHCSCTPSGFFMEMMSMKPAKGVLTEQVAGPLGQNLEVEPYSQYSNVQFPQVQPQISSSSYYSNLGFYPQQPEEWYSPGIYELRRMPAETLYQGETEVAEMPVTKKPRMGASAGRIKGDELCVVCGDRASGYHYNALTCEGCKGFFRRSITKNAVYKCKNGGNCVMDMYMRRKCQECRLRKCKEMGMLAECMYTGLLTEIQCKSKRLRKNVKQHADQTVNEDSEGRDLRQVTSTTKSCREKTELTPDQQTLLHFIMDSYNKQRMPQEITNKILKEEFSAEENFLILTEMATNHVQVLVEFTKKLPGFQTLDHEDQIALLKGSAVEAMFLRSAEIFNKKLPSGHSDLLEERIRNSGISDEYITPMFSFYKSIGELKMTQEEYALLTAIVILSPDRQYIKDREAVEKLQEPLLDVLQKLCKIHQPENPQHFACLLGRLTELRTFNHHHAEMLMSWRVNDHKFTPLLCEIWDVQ

The target is the same in assay [2]. The assay can be described thus: qHTS assay for small molecule antagonists of farnesoid X receptor signaling (AID 588526). Also: potency is read from the fitted curve at half-maximal effect. The method in brief:
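Antagonist mode: titrated compounds tested against chenodeoxycholic acid stimulation (normalized to 50 uM CDCA and DMSO) in GeneBLAzer HEK293T cells for 16 h. Beta-lactamase read by CCF4 fluorescence; IC50 from Hill fits.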
(In general: Quantitative high-throughput screening tests each substance at several concentrations.)

Assay [3] concerns the target Glucocorticoid receptor (Homo sapiens) (UniProt P04150). Kind of assay: qHTS assay for small molecule agonists of glucocorticoid receptor signaling (AID 588532; active = well fitted curve in the direction sought with a large enough effect in the signal ratio, with a control signal flat; the % refers to the signal ratio;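 also: 100% = dexamethasone at 0.1 µM and 0% = DMSO only wells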). The note with it: HeLa MMTV-bla, beta-lactamase ratio, agonist, 18 h; activation: stronger effect = higher value, percent of dexamethasone control, DMSO zero. The method in brief:
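HeLa GRE-bla reporter cells; 18 h compound exposure at 37 C; 2 h CCF4 loading at room temperature; fluorescence at 460 and 530 nm; EC50 by Hill equation.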

For assay [4], the target named is Peroxisome proliferator-activated receptor delta (Homo sapiens) (UniProt Q03181). The assay can be described thus: qHTS assay for small molecule agonists of peroxisome proliferator-activated receptor delta signaling (AID 588534).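 Also: 0% = DMSO basal wells and 100% = positive control agonist at 10 µM.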 The method in brief: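 Fluorescence from CCF4 substrate cleavage by beta-lactamase reporter, read 2 hrs at RT, measured agonist activity. Compounds were tested with 18 hrs exposure at 37 C. Concentration-response data fitted to Hill equation.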
Peroxisome proliferator-activated receptor delta (Homo sapiens), sequence (Q03181 whole entry, looked up): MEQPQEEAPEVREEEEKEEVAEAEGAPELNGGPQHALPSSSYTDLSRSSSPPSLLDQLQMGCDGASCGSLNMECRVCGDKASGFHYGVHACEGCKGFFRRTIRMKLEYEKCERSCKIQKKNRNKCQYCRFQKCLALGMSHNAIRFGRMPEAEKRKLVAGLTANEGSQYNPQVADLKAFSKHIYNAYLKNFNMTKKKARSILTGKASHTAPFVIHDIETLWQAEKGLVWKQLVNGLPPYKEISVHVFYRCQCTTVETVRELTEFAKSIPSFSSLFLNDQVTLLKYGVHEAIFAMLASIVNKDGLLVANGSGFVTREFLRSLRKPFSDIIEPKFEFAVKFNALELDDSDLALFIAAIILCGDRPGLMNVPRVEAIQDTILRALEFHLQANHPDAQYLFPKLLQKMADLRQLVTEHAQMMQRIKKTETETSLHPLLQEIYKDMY

The target in assay [5] is Vitamin D3 receptor (Homo sapiens) (UniProt P11473). The assay can be described thus: qHTS assay for small molecule antagonists of vitamin D receptor signaling (AID 588541).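 Also: receptor activated by calcitriol during compound treatment; series mostly up to about 77 µM; % is scaled to controls: 0 for no effect and ±100 for the full control effect.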 The method, boiled down: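 VDR-UAS-bla HEK293T cells in 2% charcoal-stripped FBS were stimulated with 1-alpha,25-dihydroxyvitamin D3 (3 nM final) plus compound for 16 h at 37 C. The beta-lactamase CCF4 readout was normalized to 50 nM agonist and DMSO, and Hill fits gave IC50.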
Vitamin D3 receptor (Homo sapiens), sequence (P11473 whole entry, looked up): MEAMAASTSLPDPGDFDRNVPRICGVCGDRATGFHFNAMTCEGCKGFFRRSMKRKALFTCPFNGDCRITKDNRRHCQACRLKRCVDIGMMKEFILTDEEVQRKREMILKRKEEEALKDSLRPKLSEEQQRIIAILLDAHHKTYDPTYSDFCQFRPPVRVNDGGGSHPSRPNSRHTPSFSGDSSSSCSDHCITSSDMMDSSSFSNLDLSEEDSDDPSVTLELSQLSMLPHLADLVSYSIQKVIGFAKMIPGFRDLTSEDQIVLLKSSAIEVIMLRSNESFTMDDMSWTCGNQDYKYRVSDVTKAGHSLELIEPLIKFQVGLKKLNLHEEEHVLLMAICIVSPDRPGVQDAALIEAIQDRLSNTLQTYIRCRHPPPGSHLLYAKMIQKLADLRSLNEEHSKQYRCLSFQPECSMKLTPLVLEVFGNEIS

Assay [6] has the same target. The assay can be described thus: qHTS assay for small molecule agonists of vitamin D receptor signaling (AID 588543).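 Also: 0% = DMSO basal and 100% = reference agonist control.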 The method, boiled down: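 Reporter cells (HEK293T, VDR-UAS-bla) were seeded in medium with 2% charcoal-stripped serum and incubated 5 h, then compounds in concentration series were added for 16 h at 37 °C. Stimulation was scaled between DMSO basal and 50 nM 1α,25-dihydroxyvitamin D3.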

The target of assay [7] is Thyroid hormone receptor beta (Homo sapiens) (UniProt P10828). The assay can be described thus: qHTS assay for small molecule agonists of thyroid hormone receptor beta signaling (AID 588545). The method in brief: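 Cells (2500/well) were seeded, incubated 4 hrs at 37 C, dosed with a compound series, incubated 18 hrs, loaded with CCF4 dye for 2 hrs at RT, then read for fluorescence. Data were scaled between DMSO (0%) and 10 nM T3 (100%).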
Thyroid hormone receptor beta (Homo sapiens), sequence (P10828 whole entry, looked up): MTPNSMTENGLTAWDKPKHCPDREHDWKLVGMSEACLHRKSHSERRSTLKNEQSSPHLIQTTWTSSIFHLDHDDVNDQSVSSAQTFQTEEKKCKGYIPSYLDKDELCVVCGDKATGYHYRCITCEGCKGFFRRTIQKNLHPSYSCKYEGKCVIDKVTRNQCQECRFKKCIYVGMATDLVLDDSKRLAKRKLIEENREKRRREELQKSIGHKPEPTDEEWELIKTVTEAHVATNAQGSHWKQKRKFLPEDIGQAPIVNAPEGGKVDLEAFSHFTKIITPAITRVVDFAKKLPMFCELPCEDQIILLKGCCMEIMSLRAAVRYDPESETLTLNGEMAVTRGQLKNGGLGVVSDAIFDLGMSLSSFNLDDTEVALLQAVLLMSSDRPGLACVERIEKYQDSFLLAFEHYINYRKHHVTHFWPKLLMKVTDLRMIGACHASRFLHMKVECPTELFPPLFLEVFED

For assay [8] the target is unchanged. The assay can be described thus: qHTS assay for small molecule antagonists of thyroid hormone receptor beta signaling (AID 588547; active = well fitted inhibition curve with a large enough effect in the signal ratio, with a control signal flat, not every such curve was filed as active; the % refers to the signal ratio;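 also: cells stimulated with 0.4 nM T3 agonist during compound exposure; series mostly up to about 77 µM; % is scaled to controls: 0 for no effect and ±100 for the full control effect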). The settings on record: TR-UAS-bla HEK293, beta-lactamase ratio, antagonist mode, 18 h. The method in brief: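 TR-UAS-bla GripTite HEK293 cells in 2% charcoal/dextran FBS medium; compounds 0.59 nM to 92 uM with T3 at 0.4nM final, 18 h at 37 C. Beta-lactamase read by CCF4 fluorescence (460/530 nm); Hill fits gave IC50 and efficacy.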

A short description of assay [9]: qHTS assay for small molecule agonists of the antioxidant response element (ARE) signaling pathway (AID 651741; active = well fitted activation curve with a large enough effect in the signal ratio; the % refers to the signal ratio; also: potency is read from the fitted curve at half-maximal effect). The method in brief: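 CellSensor ARE-bla HepG2 cells (2,000/well) carrying ARE-driven beta-lactamase, exposed 16 h at 37 C. LiveBLAzer B/G FRET substrate added for 2 h at room temperature; fluorescence intensity read.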
Assay [10] in a line: qHTS assay for small molecule activators of the p53 signaling pathway (AID 651743; active = well fitted activation curve with a large enough effect in the signal ratio, not every such curve was filed as active; the % refers to the signal ratio; also: series mostly up to about 92 µM; % of control where 0% means no effect). The settings on record: HCT-116 p53RE-bla, beta-lactamase FRET ratio, 16 h; activation: stronger effect = higher value. The method in brief:
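p53RE-bla HCT-116 cells carrying a beta-lactamase reporter under p53 response elements were exposed to compounds for 16 hours at 37 C. Reporter activity read as fluorescence after 2 hours at room temperature with LiveBLAzer B/G FRET substrate.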

Assay [11] in a line: qHTS assay for small molecule activators of the nuclear factor-kappa B (NF-kB) signaling pathway (AID 651749; active = well fitted activation curve with a large enough effect in the signal ratio; the % refers to the signal ratio; also: series mostly up to about 77 µM; % of control where 0% means no effect). The settings on record: NF-kB-bla ME-180 cells, beta-lactamase FRET ratio, 16 h; activation: stronger effect = higher value. The method, boiled down: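 NF-kB-bla ME-180 cells carrying a beta-lactamase reporter under an NF-kB response element, 2,000 cells/well, exposed to compound for 16 hr at 37C; FRET-based beta-lactamase fluorescence read-out of pathway activation.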

Assay [12] is described as follows: qHTS assay for environmental chemicals that activate the Aryl hydrocarbon Receptor (AhR) signaling pathway (AID 651777; active = well fitted curve in the direction sought with a large enough effect; an effect the other way counts as inactive or inconclusive; also: % of control where 0% means no effect; nearly all actives have a fitted effect of over 15% in size). The settings on record: 1A2-DRE human hepatoma cells, luciferase, 24 h; activation: stronger effect = higher value. The method in brief: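 Measured luciferase activity, read 30 min after One-Glo addition at room temperature, from human hepatoma cells bearing a dioxin response element–CYP1A2 promoter reporter and exposed to compound for 24 hr at 37 C.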

In assay [13] the target is Peroxisome proliferator-activated receptor alpha (Homo sapiens) (UniProt Q07869). The assay can be described thus: qHTS assay for small molecule agonists of the peroxisome proliferator-activated receptor alpha (PPARalpha) signaling pathway (AID 651778; active = well fitted curve in the direction sought with a large enough effect; an effect the other way counts as inactive or inconclusive; also: % of control where 0% means no effect). The note with it: PathHunter PPARalpha complementation, chemiluminescence, 6 h; max response: stronger effect = higher value. The method, boiled down: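 Enzyme-fragment complementation assay in which ligand-bound PPARalpha translocates and forms an active enzyme that generates chemiluminescence. Cells were plated overnight, exposed to compound for 6 hr at 37 C, and then given detection reagent for 60 min at room temperature.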
Peroxisome proliferator-activated receptor alpha (Homo sapiens), sequence (Q07869 whole entry, looked up, the tested form may be a part): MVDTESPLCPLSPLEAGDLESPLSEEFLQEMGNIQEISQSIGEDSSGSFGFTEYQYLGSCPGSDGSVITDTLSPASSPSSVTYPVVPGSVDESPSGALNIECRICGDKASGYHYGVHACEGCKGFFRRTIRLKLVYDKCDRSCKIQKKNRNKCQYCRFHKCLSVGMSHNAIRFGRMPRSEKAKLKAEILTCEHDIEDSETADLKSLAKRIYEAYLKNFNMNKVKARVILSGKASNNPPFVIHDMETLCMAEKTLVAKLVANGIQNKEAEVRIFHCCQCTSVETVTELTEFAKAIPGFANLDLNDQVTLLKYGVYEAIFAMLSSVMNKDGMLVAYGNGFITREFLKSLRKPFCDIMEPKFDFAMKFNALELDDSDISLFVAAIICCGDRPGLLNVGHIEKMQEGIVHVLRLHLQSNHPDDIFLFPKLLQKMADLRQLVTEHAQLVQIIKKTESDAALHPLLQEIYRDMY

Assay [14] can be described thus: qHTS assay for small molecule agonists of the antioxidant response element (ARE) signaling pathway measured by Nrf2-dependant transcriptional activity (AID 720636; active = well fitted curve in the direction sought with a large enough effect in the repeat runs; an effect the other way counts as inactive or inconclusive;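 also: HepG2 cells with an ARE-driven luciferase reporter; % of control where 0% means no effect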). The method, boiled down:
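In HepG2 cells engineered with an Nrf2-responsive luciferase gene, ARE induction was quantified as luminescence after 16 hr compound treatment at 37 C.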

A short description of assay [15]: qHTS assay for small molecule agonists of the antioxidant response element (ARE) signaling pathway measured by Nrf2-dependant transcriptional activity - cell viability counter screen (AID 720653; active = well fitted curve in the direction sought with a large enough effect in the repeat runs; an effect the other way counts as inactive or inconclusive; also: % is scaled to controls: 0 for no effect and ±100 for the full control effect). The settings on record: ARE-bla HepG2 viability, CellTiter-Glo ATP luminescence, 16 h; max response: stronger effect = lower value. The method in brief: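 ARE-bla HepG2 cells treated with compounds for 16 h at 37C; this counter screen measures viability as intracellular ATP by CellTiter-Glo luminescence after 30 min at room temperature.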

Assay [16] can be described thus: qHTS assay for cell viability of HEK293 cells (AID 743288; active = well fitted curve in the direction sought with a large enough effect; an effect the other way counts as inactive or inconclusive; also: % is scaled to controls: 0 for no effect and ±100 for the full control effect; nearly all actives have a fitted effect of over 50% in size). The note with it: ATP luminescence (CellTiter-Glo), 18 h; max response: stronger effect = lower value. The method in brief: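 HEK293 parental, 2,000 cells/well; ≥5 h pre-incubation 37 C; pintool compound addition; 18 h, 37 C; CellTiter-Glo 30 min RT; luminescence read.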
A short description of assay [17]: qHTS assay for cell viability of the p53RE-bla HCT-116 cell line (AID 743292; active = well fitted curve in the direction sought with a large enough effect; an effect the other way counts as inactive or inconclusive; also: % is scaled to controls: 0 for no effect and ±100 for the full control effect; nearly all actives have a fitted effect of over 55% in size). The method in brief:
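Intracellular ATP of p53RE-bla HCT-116 cells measured by luciferase luminescence following 16 h compound incubation at 37 C; DMSO-only wells served as vehicle controls.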

The nature of assay [18]: qHTS assay for small molecule antagonists of retinoid X receptor alpha signaling (AID 588546; active = well fitted inhibition curve with a large enough effect in the signal ratio, with a control signal flat, not every such curve was filed as active; the % refers to the signal ratio;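 also: cells stimulated with 9-cis-retinoic acid as agonist; % is scaled to controls: 0 for no effect and ±100 for the full control effect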). The note with it: HEK293T RXRa-UAS-bla, beta-lactamase ratio, antagonist mode; measured here: W530 green channel, cytotoxicity proxy. The method, boiled down: (§1)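 Beta-lactamase reporter inhibition, read as CCF4 fluorescence ratio (ex 405, em 460/530 nm) after 2 h at RT. HEK293T UAS-bla cells, 2500/well, were stimulated with 9-cis-RA at 500 or 100 nM final alongside test compound for 18 h at 37 C.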

Assay [19] has as its target Retinoic acid receptor RXR-alpha (Homo sapiens) (UniProt P19793). The assay is described as above. The note with it: HEK293T RXRa-UAS-bla, beta-lactamase ratio, antagonist mode. The method in brief: as §1
Assay [20] deals with Nuclear receptor subfamily 1 group I member 2 (Rattus norvegicus) (UniProt Q9R1A7). The assay can be described thus: qHTS assay for small molecule activators of the rat pregnane X receptor (rPXR) signaling pathway (AID 651751; call rule not given here; also: 0% is about no effect). The settings on record: rPXR reporter cells, luciferase (One-Glo), 24 h.
Nuclear receptor subfamily 1 group I member 2 (Rattus norvegicus), sequence (Q9R1A7 whole entry, looked up): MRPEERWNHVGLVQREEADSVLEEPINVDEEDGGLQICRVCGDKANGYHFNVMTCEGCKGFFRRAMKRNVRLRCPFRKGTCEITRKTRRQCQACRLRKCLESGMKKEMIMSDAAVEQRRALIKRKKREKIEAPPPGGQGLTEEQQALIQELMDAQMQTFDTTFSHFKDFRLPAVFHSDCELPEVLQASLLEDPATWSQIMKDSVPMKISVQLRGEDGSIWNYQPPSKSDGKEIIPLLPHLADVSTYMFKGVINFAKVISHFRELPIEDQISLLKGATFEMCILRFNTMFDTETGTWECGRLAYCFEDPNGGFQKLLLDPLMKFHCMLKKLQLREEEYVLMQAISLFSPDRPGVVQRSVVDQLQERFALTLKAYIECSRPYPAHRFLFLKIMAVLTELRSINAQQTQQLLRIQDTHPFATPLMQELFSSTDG

Experimental findings from PubChem BioAssay (NCATS) are described below.

Records with an inconclusive call do not appear. Active and inactive are the calls of the source. Unless noted, calls follow the shape of the full dose curve.

Glucocorticoid receptor (Homo sapiens), sequence (P04150 whole entry, looked up): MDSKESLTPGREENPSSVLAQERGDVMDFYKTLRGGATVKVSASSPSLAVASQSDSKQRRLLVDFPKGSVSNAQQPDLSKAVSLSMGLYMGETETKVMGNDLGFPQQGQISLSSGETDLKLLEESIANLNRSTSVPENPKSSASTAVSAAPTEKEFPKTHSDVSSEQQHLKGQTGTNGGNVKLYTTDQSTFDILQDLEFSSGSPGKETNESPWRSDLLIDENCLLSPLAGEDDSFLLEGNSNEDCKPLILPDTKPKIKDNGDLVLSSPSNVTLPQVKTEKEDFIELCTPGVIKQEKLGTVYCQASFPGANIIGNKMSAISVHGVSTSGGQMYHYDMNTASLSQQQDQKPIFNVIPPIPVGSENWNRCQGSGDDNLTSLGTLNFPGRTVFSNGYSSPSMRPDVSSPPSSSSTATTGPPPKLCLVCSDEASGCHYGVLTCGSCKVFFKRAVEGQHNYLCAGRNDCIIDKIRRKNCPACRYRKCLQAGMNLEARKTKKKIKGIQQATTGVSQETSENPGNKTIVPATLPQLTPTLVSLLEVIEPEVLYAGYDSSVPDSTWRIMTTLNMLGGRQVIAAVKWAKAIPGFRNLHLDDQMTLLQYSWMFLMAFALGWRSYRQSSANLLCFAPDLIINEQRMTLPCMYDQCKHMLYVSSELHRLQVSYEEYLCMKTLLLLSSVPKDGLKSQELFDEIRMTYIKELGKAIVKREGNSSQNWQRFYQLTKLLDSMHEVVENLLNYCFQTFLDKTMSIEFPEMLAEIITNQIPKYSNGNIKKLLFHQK
Retinoic acid receptor RXR-alpha (Homo sapiens), sequence (P19793 whole entry, looked up): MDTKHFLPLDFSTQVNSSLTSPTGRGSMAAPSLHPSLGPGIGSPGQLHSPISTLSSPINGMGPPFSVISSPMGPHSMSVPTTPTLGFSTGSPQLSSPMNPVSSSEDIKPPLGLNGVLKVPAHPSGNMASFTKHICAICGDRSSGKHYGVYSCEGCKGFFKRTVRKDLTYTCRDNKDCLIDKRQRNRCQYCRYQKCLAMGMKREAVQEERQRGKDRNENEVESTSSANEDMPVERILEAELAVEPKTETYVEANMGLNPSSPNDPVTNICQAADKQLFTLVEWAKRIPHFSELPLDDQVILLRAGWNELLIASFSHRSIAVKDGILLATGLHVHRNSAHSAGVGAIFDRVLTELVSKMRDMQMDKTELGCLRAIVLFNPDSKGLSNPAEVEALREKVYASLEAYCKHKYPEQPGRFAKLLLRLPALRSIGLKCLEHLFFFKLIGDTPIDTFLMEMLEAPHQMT

On to `O=S(c1ccc(Cl)cc1)c1cc(Cl)c(Cl)cc1Cl` (centres undefined), for which the activation in assay [1] is 0.155% (inactive).
Same read-out and setting: next, `Nc1nc2ccccc2[nH]1`: 3.95% (inactive).
In the case of `CCC(CC)Nc1c([N+](=O)[O-])cc(C)c(C)c1[N+](=O)[O-]`, the Potency result in assay [2], in [5], in [7], in assay [14] and in [17] was “inactive” throughout. The activation was -2.05% (inactive) in assay [3], -0.326% (inactive) in [10], -1.58% (inactive) in assay [11] and 4.64% (inactive) in [12]. For the same compound, the call in [4] and in assay [6] was inactive. Besides, the activity change % (negative = inhibition) in [8] was -5.09% (inactive). In [9], the Potency was 27.3 µM (active). Further, the max response in [13] is -0.0369% (inactive); in assay [15] it was -7.95% (inactive); in assay [16], -2.98% (inactive).
`CN1COCN(Cc2cnc(Cl)s2)/C1=N\[N+](=O)[O-]`: the Potency entry in [2], in assay [5], in assay [14] and in assay [17] was “inactive” throughout. Besides, the call in [4] and in assay [6] was inactive. Also, the max response was -4.43% in assay [18]; 2.74% (inactive) in assay [19]; -1.32% (inactive) in assay [13]; -21.4% (inactive) in [15]; -0.262% (inactive) in assay [16]; -0.267% (inactive) in assay [20]. Moreover, in [8], the activity change % (negative = inhibition) is -19.4% (inactive). Further, the activation in [10] was -3.46% (inactive); in [11], 0.219% (inactive); in assay [12] it was -0.335% (inactive).
With `Oc1ccc(Nc2ccccc2)cc1`, in [1], the activation is 0.593% (inactive).
Same read-out and setting: next, `O=[N+]([O-])c1ccc(O)cc1C(F)(F)F`: -0.0736% (inactive); `CCC(C)(C)C`: -0.224% (inactive).
Take `O=C/C(Cl)=C(/Cl)C(=O)O`: in [2], the Potency is 44.7 µM (active). The activation was -13.8% (inactive) in [3], 1.31% (inactive) in assay [11] and 5.71% (inactive) in assay [12]. Besides, in assay [6], the call was inactive. Also, the Potency result in [7] and in [17] was “inactive” throughout. For the same compound, the results for the max response in [13], in assay [15] and in assay [20] were -1.15% (inactive), -4.23% (inactive) and -11.2% (inactive), respectively.
`Cc1ccc(C(C)(C)C)c(O)c1`: in [1], the activation was -1.53% (inactive).
Same read-out and setting: next, `CCN(Cc1c(F)cccc1Cl)c1c([N+](=O)[O-])cc(C(F)(F)F)cc1[N+](=O)[O-]`: 8.75% (inactive).
The same measure, in the same setting: for `CCCOC(=O)c1cc(O)c(O)c(O)c1` the value was -0.748% (inactive).
The same measure, in the same setting: next, `N#CSCSc1nc2ccccc2s1`: 15% (inactive).
As to `C[Si](Cn1cncn1)(c1ccc(F)cc1)c1ccc(F)cc1`, the Potency in assay [2] is 22.4 µM (active). The activation in assay [1] was 2.34% (inactive); in [10], -4.21% (inactive); in assay [12], 6.54% (inactive). Besides, the Potency result in assay [5], in [7], in assay [14] and in assay [17] was “inactive” throughout. The outcome in assay [6] was inactive. In addition, the max response in assay [13] was -0.864% (inactive); in assay [15], -21.1% (inactive).
Take `CC1(C)[C@@H]([C@@H](Br)C(Br)(Br)Br)[C@H]1C(=O)O[C@H](C#N)c1cccc(Oc2ccccc2)c1`: the activation in assay [1] is 6.35% (inactive).
As for `CCCSP(=O)(OCC)Oc1ccc(Br)cc1Cl` (centres undefined), the Potency result in assay [2], in assay [5], in [7], in assay [14] and in assay [17] was “inactive” each time. Further, the activation in [1] is 3.54% (inactive); in assay [10] it was 3.94% (inactive); in assay [11] it was 0.74% (inactive); in [12] it was 3.36% (inactive). Further, the call in [4] and in assay [6] was inactive. The activity change % (negative = inhibition) in assay [8] was 3.3% (inactive). Also, the max response in [13] is -0.001% (inactive); in assay [15], -7.9% (inactive); in assay [16], -22.2% (inactive); in [20] it was 7.3% (inactive).
